Broadly, the inhibition is the relative decrease from the control value, in per cent.

We go through 36 molecules from ChEMBL document CHEMBL3433997, “St. Jude Leishmania screening dataset” (2016).

Molecules are shown by their SMILES.

Assay type in all cases: functional
In assay [1] the target is Solute carrier family 2, facilitated glucose transporter member 1 (Homo sapiens) (UniProt P11166). In words: ST_JUDE_LEISH: Cytotoxicity at 2uM final concentration against transgenic Leishmania Mexicana promastigotes LmGLUT1 that are glucose transport deficient and complemented with the human glucose transporter GLUT1. Activity is measured by DNA content using SYBR green in vitro.
Solute carrier family 2, facilitated glucose transporter member 1 (Homo sapiens), sequence (P11166 whole entry): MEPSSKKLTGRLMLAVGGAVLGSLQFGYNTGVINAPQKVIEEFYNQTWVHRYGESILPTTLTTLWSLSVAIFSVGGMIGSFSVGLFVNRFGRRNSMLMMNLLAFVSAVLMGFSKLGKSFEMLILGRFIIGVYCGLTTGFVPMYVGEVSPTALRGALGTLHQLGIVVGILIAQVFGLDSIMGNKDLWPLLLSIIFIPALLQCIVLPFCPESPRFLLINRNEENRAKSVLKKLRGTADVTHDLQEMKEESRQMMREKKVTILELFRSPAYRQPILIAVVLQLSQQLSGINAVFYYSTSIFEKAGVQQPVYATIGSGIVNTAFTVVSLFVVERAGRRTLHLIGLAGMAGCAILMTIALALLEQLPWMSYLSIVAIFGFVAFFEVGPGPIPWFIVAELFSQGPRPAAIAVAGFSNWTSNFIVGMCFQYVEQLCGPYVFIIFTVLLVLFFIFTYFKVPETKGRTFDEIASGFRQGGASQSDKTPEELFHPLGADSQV

Assay [2] addresses Hexose transporter 1 (Plasmodium falciparum) (UniProt O97467). The experiment in a line: ST_JUDE_LEISH: Cytotoxicity at 2uM final concentration against transgenic Leishmania Mexicana promastigotes LmPfHT that are glucose transport deficient and complemented with the Plasmodium falciparum hexose transporter. Activity is measured by DNA content using SYBR green in vitro.
Assay [3] concerns the target Glucose transporter (Leishmania mexicana) (UniProt O61059). The experiment in a line: ST_JUDE_LEISH: Cytotoxicity at 2uM final concentration against transgenic Leishmania Mexicana promastigotes LmGT2 that are glucose transport deficient and complemented with the L. Mexicana glucose transporter 2. Activity is measured by DNA content using SYBR green in vitro.

Take `Cc1ccc(-n2ncc(C(=O)Nc3cc(Cl)cc(Cl)c3)c2C2CCNCC2)cc1C`: the values for the inhibition in assay [1], in assay [2] and in assay [3] were 3.26%, 1.43% and -0.12%, respectively.
The corresponding values for `CS(=O)(=O)c1ccc(CNCc2cccc(-c3cccc(-c4nc5cc(C(F)(F)F)ccc5[nH]4)c3)c2)cc1` are 5.54%, 5.92% and 3.97%.
The corresponding values for `COC(=O)c1cccc(NC(=O)NC2CCN(c3ccnc(Nc4cc(OC)c(OC)c(OC)c4)n3)C2)c1` (stereo not drawn) are 10.5%, 6.39% and 8.79%.
Taken in the same sequence, the figures for `CCN(CC)CCNc1ccnc2[nH]c3ccc(C)cc3c12` were 0.06%, 0.18% and 0.34%.
In the case of `CC(C)OC(=O)c1ccc(NC(=O)N[C@@H](Cc2ccc(O)cc2)C(=O)NC2CCC(CCN3C4CCC3c3ccccc34)CC2)cc1` (stereo partly drawn), the values for the inhibition in assay [1], in assay [2] and in assay [3] were 3.08%, 2.7% and 2.46%, respectively.
For the molecule `COC(=O)C(NC(=O)c1ccc(-c2ccc(-c3nc4ccccc4[nH]3)s2)cc1)c1ccc(O)cc1` (stereo not drawn), the inhibition worked out at 3.31% in assay [1], 2.37% in assay [2] and 3.11% in assay [3].
The corresponding values for `Fc1cc(Cl)ccc1Nc1ccnc2cc(-c3scnc3CNCCN3CCOCC3)ccc12` are 2.02%, 1.16% and 0.33%.
The corresponding values for `O=C(Cn1cc(C=C2SC(=NC3CCCC3)N(C3CCCC3)C2=O)c2ccccc21)N1CCCC1` are 4.24%, 1.46% and 0.81%.
As to `Cc1cccc2nc(-c3cccc(-c4ccc(NC(=O)NC(C)C)cc4)c3)[nH]c12`, the results for the inhibition in assay [1], in assay [2] and in assay [3] were 0%, 2.42% and -0.9%, respectively.
Regarding `CCC[C@@H]([C@@H](CC(C)C)C(=O)N[C@@H](CCCNc1nccc(C(F)(F)F)n1)C(=O)Nc1nccs1)N(O)C=O`, the inhibition stood at 3.82% in assay [1], 4.8% in assay [2] and 3.22% in assay [3].
Take `O=[N+]([O-])c1cccc(CNCC2CCN(CC3CCCCC3)CC2)c1`: the inhibition in assay [1] is -0.61%; in assay [2], 3.2%; in assay [3], 2.98%.
Taken in the same sequence, the figures for `CCCCCCCCc1c(C)nc(C)c(C#N)c1O` were 5.8%, 6.51% and 5.78%.
As for `COc1ccc2nccc(NCC3(O)CCN(CC(O)c4ccc5c(c4)NC(=O)CS5)CC3)c2n1` (stereo not drawn), the inhibition amounted to 3.39% in assay [1], 2.49% in assay [2] and 2.58% in assay [3].
Taken in the same sequence, the figures for `CN1CCC(Oc2ccc(Nc3nccc(NCC(O)c4ccccc4)n3)cc2Cl)CC1` (stereo not drawn) were -2.84%, -3.54% and -6.09%.
Taken in the same sequence, the figures for `Cc1cc(N[C@@H](Cc2ccccc2)C(=O)Nc2ccccc2)nc(NCCc2cccnc2)n1` were 10.6%, 11% and 9.02%.
In the case of `CCCCCCNC(=O)C(N)CCCC(N)C(=O)NCCCCCC` (stereo not drawn), the values for the inhibition in assay [1], in assay [2] and in assay [3] were 6.05%, 5.65% and 5.23%, respectively.
On to `O=C(Nc1cccc(-c2nc3ccccc3s2)c1)c1ccccc1[N+](=O)[O-]`, for which the figures for the inhibition in assay [1], in assay [2] and in assay [3] were 0.94%, -0.02% and -0.15%, respectively.
Take `COc1ccc2nccc(N3CCC(CCNCc4cc5c(cn4)OCCO5)CC3)c2c1`: the inhibition in assay [1] is 7.15%; in assay [2], 8%; in assay [3] it was 4.48%.
The corresponding values for `Cc1[nH]c(C)c(-c2ccc(Oc3ccc(C(F)(F)F)cc3)cc2)c(=O)c1Br` are 3.22%, 5.35% and 3.05%.
The corresponding values for `COc1cc2c(cc1OC)CC(NCCCCCCNCCc1ccc(Cl)cc1)CC2` (stereo not drawn) are 0.92%, -1.16% and 0.76%.
Taken in the same sequence, the figures for `COc1ccc2ncc(F)c(CCN3CCC(NCc4cc5c(cn4)OCCS5)CC3)c2c1` were 57.8%, 66.5% and 80.3%.
`O=C(Nc1ccc(Cl)cc1C(=O)Nc1cccc(F)c1)c1ccc([N+](=O)[O-])cc1`: the inhibition came to 0.5% in assay [1], 0.92% in assay [2] and 1.58% in assay [3].
On to `FC(F)(F)c1ccc2[nH]c(-c3cccc(-c4cccc(CNCCc5ccncc5)c4)c3)nc2c1`, for which the values for the inhibition in assay [1], in assay [2] and in assay [3] were 4.96%, 4.69% and 5.06%, respectively.
Take `O=C(/C=C/c1c(Cl)cccc1Cl)NC1CCC(CN2CCC(c3c[nH]c4ccncc34)CC2)CC1` (stereo not drawn): the inhibition in assay [1] was 5.27%; in assay [2], 5.98%; in assay [3], 4.84%.
In the case of `N=C(N)NC(=O)Nc1cc(Cl)c(Cl)c(C(F)(F)F)c1`, the results for the inhibition in assay [1], in assay [2] and in assay [3] were 2.87%, 3.46% and 1.58%, respectively.
Take `c1ccc(CN2CCC(Nc3ccc(-c4c[nH]nc4-c4ccccn4)nc3)CC2)cc1`: the inhibition in assay [1] came to 4.32%; in assay [2] it was 4.84%; in assay [3], 4.12%.
Take `COc1ccc(-c2nc(NCc3ccccc3)c3cc(OC)c(OC)cc3n2)cc1`: the inhibition is 10.8% in assay [1], 12.1% in assay [2] and 4.38% in assay [3].
The corresponding values for `COCCn1c(SC(C)C(=O)Nc2cc(C(F)(F)F)ccc2Cl)nc2ccccc2c1=O` (stereo not drawn) are 0.17%, -0.22% and -0.21%.
The corresponding values for `CN(C)CCN(Cc1ccc(-c2ccc(CNCCc3ccccc3)cc2)nc1)C(=O)CCC1CCCC1` are 3.68%, 6.87% and 6.39%.
Taken in the same sequence, the figures for `O=[N+]([O-])c1ccc(-c2ccc(C=NNc3nc(Nc4ccccc4)nc(Nc4ccccc4)n3)o2)cc1` were 0.91%, -0.88% and -1.48%.
For `c1ccc(-c2cccnn2)cc1`, the inhibition in assay [1] came to 1.25%; in assay [2], 1.26%; in assay [3], 1.72%.
The corresponding values for `COc1ccc(N2CCN(CCCCNCc3ccc(NC(=O)c4cc(Cl)cc(Cl)c4)cc3)CC2)c(OC)c1` are 3.33%, 2.32% and 1.31%.
The corresponding values for `O=C(NC1CCN(Cc2ccccc2)CC1)c1cc(C(=O)NC2CCN(Cc3ccccc3)CC2)cc(C(=O)NC2CCN(Cc3ccccc3)CC2)c1` are 5.09%, 4.78% and 4.94%.
Taken in the same sequence, the figures for `CCCC1(NC[C@@H](O)[C@H](Cc2ccccc2)NC(=O)c2cc(NCC)cc(N3CCCCS3(=O)=O)c2)CC1` were 1.58%, 1.33% and -0.73%.
For `Cc1ccccc1CCNC(=O)c1cnc(N2CCN(c3ccncc3)CC2)c(Cl)c1`, the inhibition in assay [1] was 79%; in assay [2], 81.9%; in assay [3], 84.2%.
Consider `Nc1nc(N)c2c3c(ccc2n1)CCC3`, for which the inhibition amounted to 0.87% in assay [1], 1.48% in assay [2] and 1.24% in assay [3].
